Source: PubChem BioAssay (Tox21)
Inconclusive results are not listed. Calls of active or inactive are those of the source. Unless noted, calls follow the shape of the dose curve; as a rule, active = well fitted curve in the direction sought with a large enough effect in the repeat runs; inconclusive = weak or mixed curves; inactive = no such curve, though single readings can be large; an effect the other way counts as inactive or inconclusive.

Key:
[1] = qHTS assay to identify small molecule agonists of H2AX (AID 1224845; active = well fitted activation curve with a large enough effect in the signal ratio in the repeat runs, not every such curve was filed as active; the % refers to the signal ratio; also: potency is read from the fitted curve at half-maximal effect)
How it was run: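 Wild-type CHO-K1 cells, plated overnight, exposed 3hr at 37C to 15 concentrations (0.76% DMSO final). Lysed, then HTRF anti-pH2AX (S139) cryptate and anti-H2AX-d2 antibodies, 24 hr room temperature; 665/620 nm emission read.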

[2] = qHTS assay to identify small molecule agonists of the hypoxia (HIF-1) signaling pathway (AID 1224846; active = well fitted activation curve with a large enough effect in the signal ratio in the repeat runs, not every such curve was filed as active; the % refers to the signal ratio)
How it was run: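 HRE-bla ME-180 cells (beta-lactamase reporter under hypoxia response element) were plated at 2,000 cells/well in medium with 0.5% dialyzed FBS, rested 5 hrs, then given compounds in DMSO for 17 hrs at 37C, 5% CO2. Reporter induction was read with CCF4-AM FRET substrate.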

[3] = qHTS assay to identify small molecule agonists of H2AX - cell viability counter screen (AID 1224847; calls by dose curve; also: top concentration of the series differs between compounds; nearly all actives have a fitted effect of over 30% in size)
How it was run: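 Quantitative HTS viability measurement: CHO-K1 wild-type cells in serum (10% FBS) medium, short 3 hr drug exposure at 37C with 0.76% DMSO, CellTiter-Glo luminescent detection.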

[4] = qHTS RealTime-Glo MT Cell Viability Assay in HepG2 cells - 24 hour (AID 1224867); also: nearly all actives have a fitted effect of over 50% in size
How it was run: (§1)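 Luminescence read-out: viable HepG2 cells reduce a prosubstrate to a NanoLuc substrate, giving a signal proportional to live cell number. Reads taken at 0, 8, 16, 24, 32 and 40 h of compound exposure at 37 C.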

[5] = qHTS RealTime-Glo MT Cell Viability Assay in HEK293 cells - 32 hour (AID 1224868); also: nearly all actives have a fitted effect of over 50% in size; also: potency is read from the fitted curve at half-maximal effect
How it was run: (§2)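 Nonlytic real-time viability readout: viable cells convert prosubstrate to NanoLuc substrate, giving luminescence proportional to live cell number. HEK293, 600 cells/well, compound added after 5 h, continuous culture at 37 C.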

[6] = A CellTox Green Cytotoxicity Assay to monitor cytotoxicity in HEK293 cells - 0 hour (AID 1224869); also: nearly all actives have a fitted effect of over 50% in size
How it was run: (§3)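 HEK293 cells premixed with CellTox Green dye were seeded at 600 cells/well and left 5 h at 37 C/5% CO2 before pin transfer of 23 nL compound in DMSO. Fluorescence from dye bound to dead-cell DNA was read during 40 h treatment.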

[7] = qHTS RealTime-Glo MT Cell Viability Assay in HepG2 cells - 40 hour (AID 1224870); also: nearly all actives have a fitted effect of over 50% in size
How it was run: (§4)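 HepG2 cells (600/well) mixed with RealTime-Glo MT reagent, settled 5 h at 37 C/5% CO2 before compound addition. Nonlytic NanoLuc luminescence from viable-cell prosubstrate reduction read repeatedly during 40 h treatment at 37 C.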

[8] = A CellTox Green Cytotoxicity Assay to monitor cytotoxicity in HEK293 cells - 40 hour (AID 1224871); also: nearly all actives have a fitted effect of over 45% in size
How it was run: as §3

[9] = qHTS RealTime-Glo MT Cell Viability Assay in HEK293 cells - 16 hour (AID 1224872)
How it was run: as §2

[10] = qHTS RealTime-Glo MT Cell Viability Assay in HepG2 cells - 8 hour (AID 1224873); also: nearly all actives have a fitted effect of over 55% in size
How it was run: as §4

[11] = qHTS RealTime-Glo MT Cell Viability Assay in HEK293 cells - 40 hour (AID 1224874); conditions: RealTime-Glo luminescence; max response: stronger effect = lower value; also: nearly all actives have a fitted effect of over 50% in size; also: potency is read from the fitted curve at half-maximal effect
How it was run: (§5)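 HEK293 cells mixed with RealTime-Glo reagents (NanoLuc plus cell-permeant prosubstrate) at 600 cells/well, preincubated 5 h at 37 C/5% CO2, then given 23 nL compound in DMSO. Nonlytic luminescence from viable cells was read at 0, 8, 16, 24, 32 and 40 h.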

[12] = A CellTox Green Cytotoxicity Assay to monitor cytotoxicity in HEK293 cells - 24 hour (AID 1224875); also: nearly all actives have a fitted effect of over 45% in size
How it was run: as §3

[13] = qHTS RealTime-Glo MT Cell Viability Assay in HepG2 cells - 32 hour (AID 1224877); also: nearly all actives have a fitted effect of over 55% in size
How it was run: as §1

[14] = A CellTox Green Cytotoxicity Assay to monitor cytotoxicity in HepG2 cells - 24 hour (AID 1224878); also: nearly all actives have a fitted effect of over 45% in size
How it was run: (§6)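 HepG2 cells were seeded together with the CellTox Green dye at 600 cells/well, left 5 h at 37 C/5% CO2, then given compounds in DMSO. Fluorescence from dye bound to dead-cell DNA was read repeatedly over 40 h of treatment at 37 C.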

[15] = A CellTox Green Cytotoxicity Assay to monitor cytotoxicity in HepG2 cells - 40 hour (AID 1224879); also: nearly all actives have a fitted effect of over 40% in size; also: potency is read from the fitted curve at half-maximal effect
How it was run: as §6

[16] = qHTS RealTime-Glo MT Cell Viability Assay in HEK293 cells - 0 hour (AID 1224880); also: nearly all actives have a fitted effect of over 45% in size; also: potency is read from the fitted curve at half-maximal effect
How it was run: as §5

[17] = qHTS assay to identify small molecule antagonists of the estrogen related receptor (ERR) signaling pathway from Tox21 library (AID 1224848); also: nearly all actives have a fitted effect of over 50% in size; also: potency is read from the fitted curve at half-maximal effect
How it was run: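 Luminescent reporter read-out (ONE-Glo) from NTP's ERR cell line after 18 h treatment at 37 C with DMSO-dissolved Tox21 compounds; cells pre-plated 6 h beforehand at 2,000 per well.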

[18] = qHTS assay to identify small molecule agonists of the estrogen related receptor (ERR) signaling pathway from Tox21 library (AID 1224849; calls by dose curve; also: nearly all actives have a fitted effect of over 15% in size); conditions: ERR reporter cell line, ONE-Glo luciferase, 18 h; at 92.4 µM (top of the series) unless noted
How it was run: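 ERR reporter cell line (NTP) seeded, rested 6 h at 37 C/5% CO2, then pinned with Tox21 compounds in DMSO. After 18 h at 37 C, ONE-Glo luciferase luminescence was read following 30 min at room temperature.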

[19] = A CellTox Green Cytotoxicity Assay to monitor cytotoxicity in HepG2 cells - 16 hour (AID 1224876); also: nearly all actives have a fitted effect of over 45% in size
How it was run: as §6

[20] = qHTS assay to identify small molecule agonists of the hypoxia (HIF-1) signaling pathway - cell viability counter screen (AID 1224844; calls by dose curve; also: nearly all actives have a fitted effect of over 50% in size)
How it was run: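 HRE-bla ME-180 cells in medium with 0.5% dialyzed FBS were preincubated 5 hrs at 37C, exposed to compounds for 17 hrs, then viability was read as CellTiter-Glo luminescence after 30 min at room temperature, in the reporter wells.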
% is scaled to controls: 0 for no effect and ±100 for the full control effect.

CC(=O)c1ccc2c(c1)[C@H](NC(=O)c1ccc(F)cc1)[C@@H](O)C(C)(C)O2
inactive: Potency [1] | outcome [2] | Potency [3] | Potency [4] | Potency [5] | Potency [6] | Potency [7] | Potency [8] | Potency [9] | Potency [10] | max response [11] -0.992% | Potency [12] | Potency [13] | Potency [14] | Potency [15] | Potency [16]

Cc1cccc(Oc2ccccc2)c1
inactive: Potency [1] | outcome [2] | activity change, positive = activation [18] -65.1% | Potency [4] | Potency [6] | Potency [7] | Potency [8] | Potency [12] | Potency [19] | Potency [16]
active: Potency [17] 26.6 µM | Potency [11] 47.8 µM | Potency [15] 47.8 µM

CC(C)(C)C(=O)OCOP(=O)(COCCn1cnc2c(N)ncnc21)OCOC(=O)C(C)(C)C
inactive: outcome [2] | Potency [3] | activity change, positive = activation [18] -1.22% [at 42.5 µM] | Potency [4] | Potency [6] | Potency [7] | Potency [8] | Potency [12] | Potency [19] | Potency [13] | Potency [14] | Potency [15] | Potency [16]
active: Potency [1] 0.277 µM | Potency [5] 0.756 µM | Potency [11] 0.848 µM

CCC(=O)OC(C)(C)C1CC=C(C)CC1 (stereo not given)
inactive: Potency [1] | outcome [2] | Potency [3] | Potency [17] | activity change, positive = activation [18] -6.48% | Potency [4] | Potency [6] | Potency [7] | Potency [8] | Potency [9] | Potency [10] | max response [11] -0.19% | Potency [12] | Potency [19] | Potency [13] | Potency [14] | Potency [16]

O=C(NS(=O)(=O)/C=C/c1cccs1)c1ccc(F)cc1Br
active: Potency [16] 19.5 µM
inactive: Potency [1] | outcome [2] | Potency [3] | Potency [4] | Potency [6] | Potency [7] | Potency [9] | Potency [10] | Potency [12] | Potency [19] | Potency [13] | Potency [14]

C#CCOC(=O)[C@@H](C)Oc1ccc(Oc2ncc(Cl)cc2F)cc1
inactive: Potency [1] | outcome [2] | Potency [17] | activity change, positive = activation [18] -13.6% | Potency [4] | Potency [5] | Potency [6] | Potency [7] | Potency [9] | max response [11] -16.3% | Potency [12] | Potency [19] | Potency [13] | Potency [14] | Potency [15] | Potency [16]

Cc1cc(CC(=O)O)c(C)n1-c1ccc(Cl)cc1
inactive: Potency [1] | outcome [2] | Potency [3] | Potency [17] | activity change, positive = activation [18] -14.3% [at 42.5 µM] | Potency [4] | Potency [6] | Potency [7] | Potency [10] | max response [11] -0.616% | Potency [12] | Potency [19] | Potency [14] | Potency [15] | Potency [16]

CCCCCC(CO)CCC (stereo not given)
inactive: Potency [1] | outcome [2] | Potency [17] | activity change, positive = activation [18] 2.67% | Potency [4] | Potency [5] | Potency [6] | Potency [7] | Potency [8] | Potency [9] | Potency [10] | max response [11] 1.02% | Potency [12] | Potency [19] | Potency [13] | Potency [14] | Potency [15] | Potency [16]

CCCC(=O)OCC
inactive: Potency [20] | Potency [3] | Potency [4] | Potency [6] | Potency [7] | Potency [8] | Potency [9] | Potency [10] | max response [11] 20% | Potency [12] | Potency [13] | Potency [14] | Potency [15] | Potency [16]

O=C1[C@H](CC[C@H](O)c2ccc(F)cc2)[C@@H](c2ccc(O)cc2)N1c1ccc(F)cc1
active: Potency [17] 26.6 µM | Potency [11] 19 µM
inactive: Potency [1] | outcome [2] | Potency [3] | activity change, positive = activation [18] -42.1% [at 42.5 µM] | Potency [4] | Potency [6] | Potency [7] | Potency [8] | Potency [10] | Potency [12] | Potency [19] | Potency [14] | Potency [15] | Potency [16]

Nc1nc(CC(=O)O)cs1
active: Potency [17] 61.3 µM
inactive: Potency [1] | outcome [2] | activity change, positive = activation [18] -48.9% | Potency [4] | Potency [6] | Potency [7] | Potency [8] | Potency [9] | Potency [10] | Potency [12] | Potency [19] | Potency [13] | Potency [14] | Potency [16]

O=S(=O)(O)c1ccc(O)c2ncccc12
inactive: Potency [1] | outcome [2] | Potency [4] | Potency [5] | Potency [6] | Potency [7] | Potency [8] | Potency [10] | max response [11] 27.2% | Potency [12] | Potency [19] | Potency [13] | Potency [14] | Potency [16]

Nc1nc(N)c2nc(CNc3ccc(C(=O)N[C@@H](CCC(=O)O)C(=O)O)cc3)cnc2n1
inactive: Potency [20] | activity change, positive = activation [18] -62.3% | Potency [4] | Potency [6] | Potency [7] | Potency [8] | Potency [9] | Potency [10] | Potency [12] | Potency [19] | Potency [13] | Potency [14] | Potency [15] | Potency [16]

COc1ccc2[nH]c(S(=O)Cc3ncc(C)c(OC)c3C)nc2n1 (stereo not given)
inactive: Potency [1] | outcome [2] | Potency [3] | activity change, positive = activation [18] -23.9% [at 42.5 µM] | Potency [4] | Potency [5] | Potency [6] | Potency [10] | max response [11] -17.3% | Potency [12] | Potency [19] | Potency [13] | Potency [15] | Potency [16]

CCN(CC)CCNC(C(=O)OCCC(C)C)c1ccccc1 (stereo not given)
inactive: Potency [1] | outcome [2] | Potency [3] | Potency [17] | activity change, positive = activation [18] 0.0727% [at 42.5 µM] | Potency [4] | Potency [5] | Potency [6] | Potency [7] | Potency [8] | Potency [9] | Potency [10] | max response [11] -10.1% | Potency [12] | Potency [19] | Potency [13] | Potency [16]

O=c1c2ccccc2nnn1CCl
inactive: Potency [1] | outcome [2] | Potency [3] | Potency [4] | Potency [5] | Potency [6] | Potency [7] | Potency [8] | Potency [9] | Potency [10] | max response [11] 10.3% | Potency [12] | Potency [19] | Potency [13] | Potency [14] | Potency [15] | Potency [16]
